Assay outcomes as filed in PubChem BioAssay.
HepG2 viability = counter-screen for TGF-b inhibitors: cytotoxicity in HepG2 cells; HepG2 CAGA-GFP viability, ATP luminescence, 18 h; Potency, µM (highest dose often 46.1 µM), for inactives: at the highest dose activity change, negative = cytotoxicity, most hits filed as cytotoxic; 410,000 compounds, 0.76% hits
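CellTiter-Glo luminescence gave cytotoxicity after 18 hours at 37 degrees C. The cells were HepG2 CAGA-GFP in 1% FBS DMEM, stimulated with 500 pg/mL TGF-beta after compound addition. %Activity was normalised to no-cell wells (complete cell-killing) and DMSO (no toxicity), and curves were fitted and classified.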
HT1080 IDH1KD tx = toxicity to HT-1080 IDH1 knockdown cells (counter line); HT-1080 IDH1 knockdown viability, ATP luminescence, 48 h; Potency, µM (titrated, usually from 46.1 µM), for the others: top-dose activity, negative = toxicity, most hits filed as cytotoxic; 360,000 compounds, 2% hits; AID 686971;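 further: 0% = DMSO wells and -100% = cell-free medium wells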
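In this qHTS, HT-1080 cells depleted of IDH1 are exposed for 48 h at 37 °C to compound titrations. Toxicity is scored from CellTiter-Glo luminescence, with DMSO as full viability and medium alone as none.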
HT1080-NT tox = kills 2HG-producing HT-1080-NT fibrosarcoma cells; Potency, µM (doses to about 46.1 µM), inactives show at the top dose activity, negative = less viability, most hits filed as cytotoxic; 360,000 compounds, 1.6% hits; HT-1080-NT fibrosarcoma viability, CellTiter-Glo ATP luminescence, 48 h;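 further: NT is the 2HG producing partner of a matched IDH1 knockdown line; 0% = DMSO-treated cells and -100% = media-only wells without cells; nearly all actives have a fitted effect of over 55% in size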
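Luminescent CellTiter-Glo readout after 48 hours of compound exposure at 37 degrees C defined viability of HT-1080-NT cells. Activity was normalized to DMSO wells and cell-free media wells; concentration-response curves were fitted and assigned curve classes.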
TGFb inhibitor = inhibitors of TGF-b signaling; HepG2 CAGA-GFP TGF-b/SMAD3 reporter, GFP fluorescence, 18 h; TGF-beta stimulated, 500 pg/mL final; Potency, µM (top dose mostly 46.1 µM), for inactives: at the highest dose activity, negative = inhibition, hits mostly inhibitors; AID 588855; 410,000 compounds, 1.2% hits; further: on the % scale 0 is the no-effect control and ±100 the full control effect; nearly all actives have a fitted effect of over 65% in size
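Using HEPG2 CAGA-GFP reporter cells at 1000 cells/well, we pinned test compounds, stimulated with recombinant TGF-beta (500 pg/mL final) and measured total well GFP after 18 h.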
ATXN2 expr inh = ATXN2 expression inhibition | HEK-293 ATXN2-luciferase reporter, luminescence, 24 h | Potency, µM (top dose mostly 57 µM), inactives show at the top dose activity change, negative = inhibition, hits mostly inhibitors | 360,000 compounds, 0.72% hits | AID 1745845; further: on the % scale 0 is the no-effect control and ±100 the full control effect; nearly all actives have a fitted effect of over 55% in size
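qHTS (up to 57 uM final) was run with 24 h compound exposure of reporter cells at 37 °C. Each well was multiplexed: SteadyGlo luminescence measured ATXN2-luciferase expression after a fluorogenic Gly-Phe-AFC viability readout (25 uM final).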
S2 tox = reduces viability in counter-screen for ATXN expression inhibitors | S2 cells (HEK-293 line with an ATXN2-luciferase reporter) viability, CellTiter-Fluor protease fluorescence, 24 h | Potency, µM (highest dose often 56.7 µM), actives largely listed as cytotoxic | 400,000 compounds, 0.49% hits | AID 651635; further: nearly all actives have a fitted effect of over 40% in size
The depositor's hits bear a star. Most compounds without a hit are left out; they make up all but 3.9% or so of the library. The call rests on the fitted dose curve; in most records, active means well fitted curve in the direction sought with a large enough effect; inconclusive means small, poorly fitted or top-dose-only effect, or another doubt; inactive means no such curve, though single readings can be large; an effect the other way counts as inactive or inconclusive. Potency means the concentration at half of the fitted maximal effect.

Cn1cnnc1Sc1ccc(CN2CCOc3ccc(C4=Cc5ccccc5CC4)cc3C2)o1 was read as S2 tox inactive.
Screening CCOc1cc(C(=O)Nc2cccc3cccnc23)cc(OCC)c1OCC returned HepG2 viability -8.5%, TGFb inhibitor -18.5%, ATXN2 expr inh -23.5% and S2 tox inactive.
For CS(=O)(=O)NCCCNc1ccc(C(F)(F)F)cc1[N+](=O)[O-] the results were HepG2 viability 7.1%, HT1080 IDH1KD tx -9.8%, HT1080-NT tox 1.2%, TGFb inhibitor -5.7%, ATXN2 expr inh 5.7% and S2 tox inactive.
Screening Nc1ccc(CC(N)c2csc(Nc3nncc4ccccc34)n2)cc1 (stereo unspecified) returned HepG2 viability -30.3%, HT1080 IDH1KD tx -25.0%, HT1080-NT tox inconclusive, TGFb inhibitor inconclusive, ATXN2 expr inh -24.2% and S2 tox inactive.
For CCOc1ccc(CNC(=O)C2CCCN(c3nc4c(C)cc(C)cc4s3)C2)cc1 (stereo unspecified) the results were HepG2 viability -8.3% and TGFb inhibitor -4.3%.
For CC1=NN(c2nc(C)cc(C)n2)C(=O)C1CCC(C)C (stereo unspecified) the results were HepG2 viability -4.0%, HT1080 IDH1KD tx 10µM*, HT1080-NT tox 7.94µM*, TGFb inhibitor -20.6%, ATXN2 expr inh 0.0% and S2 tox inactive.
CCN(CC)CCNc1nc(-n2nc(C)cc2C)nc2sc3c(c12)CC(C)(C)OC3 was read as HepG2 viability -20.5%, HT1080 IDH1KD tx inconclusive, HT1080-NT tox inconclusive, TGFb inhibitor -8.3%, ATXN2 expr inh -2.4% and S2 tox inactive.
CCOC(=O)c1ccc(Nc2nc(=O)c3cccnc3s2)cc1 was read as HepG2 viability -14.0%, HT1080 IDH1KD tx 2.24µM*, HT1080-NT tox inconclusive, TGFb inhibitor 14.5%, ATXN2 expr inh 108.2% and S2 tox inactive.
`COc1ccccc1NC(=O)c1cc2c(CO)cnc(C)c2oc1=Nc1ccccc1` gave HepG2 viability -3.7%, HT1080 IDH1KD tx 17.3%, HT1080-NT tox 15.7%, TGFb inhibitor -0.9%, ATXN2 expr inh -26.4% and S2 tox inactive.
Screening CCCC[C@H]1CCCO[C@@](C(=O)NCc2cc(C)n(C)n2)(C(F)(F)F)C1 returned HepG2 viability -16.0% and TGFb inhibitor inconclusive.
O=C(Nc1ncc(SCCN2CCCC2)s1)[C@]1(c2ccc(S(=O)(=O)C3CC3)cc2)C[C@@H]1C1CCCCC1 was read as ATXN2 expr inh 27.3µM*.
Screening CC(=O)CSc1ccc(-c2nc3cc(C)c(C)cc3[nH]2)cn1 returned HepG2 viability -21.6%, HT1080 IDH1KD tx -29.5%, HT1080-NT tox -16.8%, TGFb inhibitor inconclusive, ATXN2 expr inh inconclusive and S2 tox inconclusive.
Screening Cn1c(=O)cc(OCCCC(=O)NCc2ccccn2)c2ccccc21 returned HepG2 viability -19.7%, HT1080 IDH1KD tx -9.7%, HT1080-NT tox -2.6%, TGFb inhibitor 0.8%, ATXN2 expr inh 21.1% and S2 tox inactive.
`COc1ccc(Cl)cc1NC(=O)Cc1coc2c(C)c(C)ccc12` gave HepG2 viability -28.0%, TGFb inhibitor inconclusive, ATXN2 expr inh inconclusive and S2 tox inactive.
O=c1c2cnn(-c3ccc(Cl)cc3)c2ncn1Cc1cccc(C(F)(F)F)c1 was read as HepG2 viability -1.0%, TGFb inhibitor -0.1%, ATXN2 expr inh 4.8% and S2 tox inactive.
Screening CCOc1ccc(OCc2cccc(C(=O)O)c2)cc1 returned HepG2 viability -66.9%, HT1080 IDH1KD tx 7.94µM*, HT1080-NT tox 7.94µM*, TGFb inhibitor -5.3%, ATXN2 expr inh 0.282µM* and S2 tox inactive.
`Cc1cccc(NC(=O)CSc2nnc3c4ccccc4n(C)c3n2)c1` gave HepG2 viability -5.8%, TGFb inhibitor -6.5%, ATXN2 expr inh 14.2% and S2 tox inactive.
